This note sets out measurements from PubChem BioAssay (NCI).

The structures appear in SMILES notation. About 83,000 compounds went through this panel and 20% of them were active in at least one assay; those are over-represented in the sample as a whole.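 The endpoint reported here, percent growth, reads 100 for growth as untreated, 0 for no net growth and -100 for all cells dead.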 Unmarked numbers belong to inactive results. Active and inactive are the calls of the source. How the source made its calls: active means growth percent below 10; inactive means the rest.

Some test systems named below: NCI-H23 lung; NCI-H226 lung; NCI-H322M lung; HOP-62 NSCLC; NCI-H460 lung; NCI-H522 lung; A549/ATCC NSCLC; 786-0 renal; COLO 205 colon; DU-145 prostate; K-562 leukemia; MALME-3M melanoma; MDA-MB-231 breast; RXF 393 renal; SF-268 CNS; SF-295 CNS; SF-539 CNS; UACC-257 melanoma; M14 melanoma; HCT-15 colon.
Experiment in all cases: NCI-60 one-dose screen, 48 h (100 = growth as untreated, 0 = no growth, -100 = all killed)
What all share (conditions): 10 µM unless noted

`CC(=O)c1cc(C(=O)c2ccc3c(c2)Sc2ccccc2N3)c2c(C)cc(C)cn12`: the growth was 26.7% in the test on NCI-H23 lung; 30% in the test with NCI-H226 lung; 44.9% with NCI-H322M lung; 20.8% in the test with HOP-62 NSCLC; 0.69% (active) in the test on NCI-H460 lung; -31.2% (active) with NCI-H522 lung. Besides, the growth with A549/ATCC NSCLC is 3.95% (active); in the test on 786-0 renal, 4% (active); with COLO 205 colon, -37.4% (active); with DU-145 prostate, 2.22% (active); with K-562 leukemia, 4.47% (active); in the test with MALME-3M melanoma, 69.6%. For the same molecule, the growth is -13.5% (active) in the test with MDA-MB-231 breast; 34.3% in the test on RXF 393 renal; 11.9% with SF-268 CNS; -1.02% (active) with SF-295 CNS; -2.53% (active) in the test on SF-539 CNS; 26.9% in the test with UACC-257 melanoma. Also, the growth with M14 melanoma is 9.62% (active); in the test with HCT-15 colon, 15%.
Turning to `Cc1nn(-c2ccccc2)c2c1oc(=O)c1cc(Cl)ccc12`, the growth with NCI-H23 lung is 107%; with NCI-H226 lung it was 96.3%; in the test on NCI-H322M lung, 90.5%; with HOP-62 NSCLC, 91.6%; with NCI-H460 lung, 107%; with NCI-H522 lung, 113%. In addition, the growth in the test with A549/ATCC NSCLC was 102%; in the test with 786-0 renal, 100%; in the test on COLO 205 colon, 120%; with DU-145 prostate, 169%; in the test with K-562 leukemia, 106%; in the test on MALME-3M melanoma it was 106%. Moreover, the growth with MDA-MB-231 breast was 94%; in the test with RXF 393 renal it was 116%; in the test on SF-268 CNS, 90.6%; with SF-295 CNS, 109%; in the test on SF-539 CNS, 97.9%; in the test with UACC-257 melanoma it was 99.7%. In addition, the growth with M14 melanoma is 92.6%; in the test on HCT-15 colon it was 99.4%.
With `O=[N+]([O-])c1ccc(Oc2cccc(C(F)(F)F)c2)c([N+](=O)[O-])c1`, the growth with NCI-H23 lung was 27.7%; with NCI-H226 lung it was 47.6%; in the test on NCI-H322M lung, 90.3%; in the test with HOP-62 NSCLC it was 101%; in the test on NCI-H460 lung, 95.6%; with NCI-H522 lung, -16% (active). Further, the growth in the test on A549/ATCC NSCLC is 97.2%; with 786-0 renal, 47.5%; with COLO 205 colon it was 2.36% (active); in the test with DU-145 prostate it was 95.2%; with K-562 leukemia, 11.2%; with MALME-3M melanoma it was 52.3%. Moreover, the growth with MDA-MB-231 breast is 19.7%; with RXF 393 renal it was 53.6%; in the test on SF-268 CNS, 32.2%; in the test on SF-295 CNS it was 108%; in the test with SF-539 CNS it was 36.9%; in the test on UACC-257 melanoma, 53.7%. Also, the growth in the test on M14 melanoma was 9.6% (active); in the test on HCT-15 colon it was 19%.
With `CCOC(=O)c1c2c(c(C)n1Cc1ccccc1)-c1nc(N)ncc1CC2`, the growth in the test with NCI-H23 lung was 93.9%; in the test on NCI-H226 lung, 83.7%; in the test with NCI-H322M lung it was 94.7%; in the test with HOP-62 NSCLC, 82.4%; in the test with NCI-H460 lung, 102%; in the test on NCI-H522 lung, 96.7%. Also, the growth with A549/ATCC NSCLC is 104%; in the test on 786-0 renal it was 92%; with COLO 205 colon it was 131%; in the test on DU-145 prostate it was 120%; with K-562 leukemia, 94.2%; in the test with MALME-3M melanoma, 168%. The growth in the test on MDA-MB-231 breast is 79.3%; with RXF 393 renal, 120%; in the test with SF-268 CNS it was 104%; in the test on SF-295 CNS, 229%; with SF-539 CNS, 103%; in the test on UACC-257 melanoma, 144%. Besides, the growth in the test on M14 melanoma is 111%; in the test on HCT-15 colon, 99.4%.
`O=C(Nc1ccc(Cl)cc1)Nc1ccc(Nc2nncc3ccccc23)cc1`: the growth with NCI-H23 lung was 12.5%; in the test on NCI-H226 lung, 33.3%; in the test with NCI-H322M lung, 64.3%; in the test on HOP-62 NSCLC it was 38.7%; in the test on NCI-H460 lung, 9.89% (active); in the test on NCI-H522 lung, 11.9%. For the same molecule, the growth in the test on A549/ATCC NSCLC is 20.1%; in the test on 786-0 renal it was 50.4%; in the test with COLO 205 colon it was 18.6%; in the test on DU-145 prostate it was 33.7%; in the test on K-562 leukemia, 9.49% (active); in the test on MALME-3M melanoma, 38.5%. Moreover, the growth with MDA-MB-231 breast was 36.6%; in the test with RXF 393 renal, 65.7%; in the test with SF-268 CNS, 42.4%; with SF-295 CNS it was 17.8%; in the test on SF-539 CNS it was 33%; with UACC-257 melanoma it was 15.3%. In addition, the growth with M14 melanoma was 19.3%; with HCT-15 colon, 18.3%.
Consider `Clc1cc(Cl)c(OCC#CI)cc1Cl`, for which the growth is 97.3% in the test with NCI-H23 lung; 43.1% in the test on NCI-H226 lung; 127% in the test with NCI-H322M lung; 108% in the test with HOP-62 NSCLC; 100% in the test with NCI-H460 lung; 18% in the test on NCI-H522 lung. Further, the growth in the test with A549/ATCC NSCLC is 101%; in the test on 786-0 renal, 98.9%; with COLO 205 colon it was 5.9% (active); in the test with DU-145 prostate, 86.8%; in the test with K-562 leukemia it was 69.5%; with MALME-3M melanoma, 0.95% (active). Moreover, the growth was 83.2% in the test on MDA-MB-231 breast; -11.9% (active) in the test with RXF 393 renal; 98.6% in the test with SF-268 CNS; 101% in the test on SF-295 CNS; 33.2% in the test with SF-539 CNS; -3.08% (active) in the test with UACC-257 melanoma. The growth with M14 melanoma was 37.7%; in the test on HCT-15 colon, 42.1%.
Regarding `O=C1C(Cl)=C(N=Nc2c(Cl)c(O)c3ccccc3c2O)C(=O)c2ccccc21`, the growth in the test on NCI-H23 lung was 68.2%; in the test on NCI-H226 lung, 90.1%; with NCI-H322M lung, 45%; with HOP-62 NSCLC, 52.1%; in the test on NCI-H460 lung, 55.7%; with NCI-H522 lung, 72.7%. For the same molecule, the growth is 51.9% in the test on A549/ATCC NSCLC; 98.4% with 786-0 renal; 86.7% in the test with COLO 205 colon; 81.3% with DU-145 prostate; 37.1% in the test on K-562 leukemia; 43.1% in the test with MALME-3M melanoma. Also, the growth was 61.2% in the test on MDA-MB-231 breast; 88.5% in the test with RXF 393 renal; 77.9% with SF-268 CNS; 33.2% with SF-295 CNS; 96.2% with SF-539 CNS; 59.5% with M14 melanoma. Moreover, the growth in the test on HCT-15 colon is 61.7%.
As to `CCCCCCCC/C=C/CCCCCCCC1=NC(C)(C)CN1CCO`, the growth in the test on NCI-H23 lung was 47.1%; with NCI-H226 lung, 83.3%; in the test with NCI-H322M lung, 50.8%; in the test with HOP-62 NSCLC, 6.19% (active); with NCI-H460 lung it was -39.5% (active); in the test with NCI-H522 lung, -45.2% (active). Besides, the growth is 24.7% with A549/ATCC NSCLC; 32.3% with 786-0 renal; -63.9% (active) with COLO 205 colon; 64.5% in the test with DU-145 prostate; -51.6% (active) in the test on K-562 leukemia; 64.9% in the test with MALME-3M melanoma. Besides, the growth in the test on MDA-MB-231 breast was 9.49% (active); in the test on RXF 393 renal it was -23.4% (active); with SF-268 CNS it was 46%; in the test on SF-295 CNS it was 30.2%; in the test on SF-539 CNS, -5.97% (active); in the test with UACC-257 melanoma, 20.1%. The growth with HCT-15 colon was -34.9% (active).
